Hits are enriched below; roughly 1% of the tested compounds scored in any of these assays.
rTrxR1 inhibitor – inhibitors of rat thioredoxin reductase 1; recombinant rTrxR1, NADPH fluorescence consumption, selenite substrate; Potency, µM (series often up to 114 µM), for the others: at the highest dose activity change, negative = inhibition, most hits filed as inhibitors; 1% of 390,000 active; further: nearly all actives have a fitted effect of over 65% in size
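Rat TrxR1 (90 nM in the dispensed reagent) was pre-reduced with 400 uM NADPH for 5 min at room temperature, then incubated with compound for 15 min. After 400 uM selenite was added, NADPH fluorescence (Ex 340/Em 450 nm) was followed for 8 min.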
Eya2 phos inh – Eya2 (human) phosphatase inhibition. O00167. 0.006% of 330,000 active. AID 488837. Potency, µM (series often up to 76.9 µM), without a hit: top-dose activity, negative = inhibition, hits mostly inhibitors. recombinant Eya2, OMFP fluorescence dephosphorylation (OMFP is methylfluorescein phosphate)
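Eya2 (0.2 uM) preincubated 10 min at ambient with compound, then OMFP substrate added at 50 uM; 10 min reaction in 50 mM HEPES pH 7.5, 50 mM NaCl, 5 uM MgCl2, 0.05% BSA, 1 mM DTT. Fluorescence read at Ex 485/Em 525 nm.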
USP2a block – blocks human ubiquitin-specific protease USP2a; O75604; USP2 core, Ub-CHOP2 coupled fluorogenic reporter, 485/531; Potency, µM (top dose mostly 38.3 µM), for the others: top-dose activity change, negative = inhibition, usual class: inhibitors; 0.01% of 330,000 active;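 further: plate controls were DMSO wells for no effect and full inhibition by NEM control for full effect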
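Cell-free coupled assay: 10nM USP2 core preincubated 30min RT with compound in Tris-HCl pH 8.0/CaCl2/CHAPS buffer, then 25nM Ub-CHOP2 and 25nM reporter substrate; fluorescence (Ex 485/Em 531) read after 60min RT, normalized to NEM inhibition, concentration-response curves fitted.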
TrxR1 substrate – substrates of rat thioredoxin reductase 1. O89049. purified TrxR1 substrate turnover, NADPH consumption readout. Potency, µM (titrated, usually from 114 µM), for inactives: at the top dose activity change, negative = substrate turnover. 0.01% of 390,000 active. AID 588456; further: nearly all actives have a fitted effect of over 50% in size
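Rat TrxR1, dispensed at 90 nM, was prereduced with 400 uM NADPH (final) for 5 min at ~22 deg C, then incubated with compound 15 min before 400 uM selenite. A first-read NADPH fluorescence drop versus no-compound background flagged substrates.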
GALK inhibitor – blocks human galactokinase activity | P51570 | Purified GALK, Kinase-Glo residual ATP luminescence | Potency, µM (highest dose often 57.5 µM), without a hit: top-dose activity change, negative = inhibition, most hits filed as inhibitors | 0.007% of 270,000 active | AID 1868
Target sequence (P51570 whole entry, looked up): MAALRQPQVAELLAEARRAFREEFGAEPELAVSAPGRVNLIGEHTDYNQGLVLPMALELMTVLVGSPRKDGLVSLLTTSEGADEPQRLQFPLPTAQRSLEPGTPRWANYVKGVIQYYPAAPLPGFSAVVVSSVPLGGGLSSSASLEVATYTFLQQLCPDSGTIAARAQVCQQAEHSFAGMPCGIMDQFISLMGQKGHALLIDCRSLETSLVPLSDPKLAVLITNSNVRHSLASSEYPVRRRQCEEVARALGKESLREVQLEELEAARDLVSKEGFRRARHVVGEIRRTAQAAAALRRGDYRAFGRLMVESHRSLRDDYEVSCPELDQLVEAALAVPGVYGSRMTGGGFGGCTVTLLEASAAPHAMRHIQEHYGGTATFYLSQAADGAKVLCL
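Human GALK (5 nM) with 35 uM ATP and 100 uM galactose in 20 mM HEPES pH 8.0, 5 mM MgCl2, 60 mM NaCl, 1 mM DTT, 0.01% BSA. After 1 h at room temperature, leftover ATP was read by Kinase-Glo Plus luminescence.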
RGS4 inh – human RGS4 inhibition; P49798; Transcreener GDP fluorescence polarization, RGS4-accelerated GTP hydrolysis; Potency, µM (series often up to 114 µM), for the others: at the top dose activity change, negative = inhibition, usual class: inhibitors; 0.039% of 390,000 active; further: nearly all actives have a fitted effect of over 75% in size
Target sequence (P49798 whole entry, looked up): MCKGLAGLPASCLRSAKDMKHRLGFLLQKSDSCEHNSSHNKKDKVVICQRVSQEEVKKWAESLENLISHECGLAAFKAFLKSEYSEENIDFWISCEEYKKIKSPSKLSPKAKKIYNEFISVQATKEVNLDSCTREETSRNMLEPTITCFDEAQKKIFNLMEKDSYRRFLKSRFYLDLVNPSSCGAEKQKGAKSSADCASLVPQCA
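MLSMR compounds (23 nl, pin-transferred) preincubated 10 min at room temperature with a 500nM (2x) first reagent, then RGS4 at 900nM (2x) plus Transcreener GDP mix added; fluorescence polarization (620/688 nm) read before and after 90 min at 30 °C.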
Starred values were filed as active, the others as inactive; ! = a repeat was not active; [ ] = remark or other dose. The call rests on the fitted dose curve; in most records, active means well fitted curve in the direction sought with a large enough effect; inconclusive means small, poorly fitted or top-dose-only effect, or another doubt; inactive means no such curve, though single readings can be large; an effect the other way counts as inactive or inconclusive. Unless noted, on the % scale 0 is the no-effect control and ±100 the full control effect; potency means the concentration at half of the fitted maximal effect.

Screening Cc1cccc(N2C(=O)NC(=O)/C(=C\c3ccc(N4CCOCC4)cc3)C2=O)c1 returned rTrxR1 inhibitor inconclusive, Eya2 phos inh 15%, USP2a block 0%, TrxR1 substrate -6%, GALK inhibitor -2% and RGS4 inh -48%.
Screening COc1ccc(OCC#CCN2CCNCC2)cc1 returned rTrxR1 inhibitor -30%, Eya2 phos inh 4%, USP2a block 2%, TrxR1 substrate -10%, GALK inhibitor 5% and RGS4 inh 3%.
`Cc1ccc(C(=O)c2cn(CC(=O)Nc3ccc(C(C)C)cc3)c3nc(C)ccc3c2=O)cc1` gave rTrxR1 inhibitor 31%, TrxR1 substrate 2% and RGS4 inh -8%.
Screening O=C1NC(=S)NC(=O)C1=Cc1ccc2c(c1)CCN2CCCCl returned rTrxR1 inhibitor 28µM*, Eya2 phos inh 4%, USP2a block -10%, TrxR1 substrate -6%, GALK inhibitor 0% and RGS4 inh inconclusive.
For Cc1cc(C)cc(OCCOc2cccc(C=C3C(=O)NC(=O)NC3=O)c2)c1 the results were rTrxR1 inhibitor 11µM*, Eya2 phos inh 3%, USP2a block -1%, TrxR1 substrate 1%, GALK inhibitor -1% and RGS4 inh inconclusive.
Screening CCOC(=O)N1CC(C)N(/[N+]([O-])=N/Oc2ccc([N+](=O)[O-])cc2[N+](=O)[O-])CC1C (stereo unspecified) returned rTrxR1 inhibitor 11µM*, TrxR1 substrate -6% and RGS4 inh -16%.
Screening O=C(c1ccc(CS(=O)(=O)c2ccc(Br)cc2)o1)N1CCC2(CC1)OCCO2 returned rTrxR1 inhibitor 7%, Eya2 phos inh 8%, USP2a block -1%, TrxR1 substrate 2%, GALK inhibitor 0% and RGS4 inh 49%.
`CC1(C)[C@@H](O)C[C@H]2[C@](C)(O)[C@@H]3CC[C@H]4[C@@H](O)[C@@]3(C[C@@H](O)[C@@]21O)C[C@@]4(C)O` gave RGS4 inh inactive.
Cc1cc(C=C2C(=O)N(C)C(=S)N(C)C2=O)c(C)n1-c1ccncc1 was read as rTrxR1 inhibitor inconclusive, Eya2 phos inh 0%, USP2a block 3%, TrxR1 substrate 3%, GALK inhibitor -2% and RGS4 inh inconclusive.
`O=C(Nc1ccccc1)c1cc([N+](=O)[O-])ccc1N1CCNCC1` gave rTrxR1 inhibitor inconclusive, Eya2 phos inh 4%, USP2a block 0%, TrxR1 substrate -6%, GALK inhibitor 2% and RGS4 inh -13%.
C[N+](C)(C)CC1CCCc2ccccc2C1=O (stereo unspecified) was read as rTrxR1 inhibitor 71µM*, TrxR1 substrate -3% and RGS4 inh inconclusive.
Cc1ccccc1-n1c(O)c(C(c2ccncc2)c2c(O)n(-c3ccccc3C)c(=O)[nH]c2=O)c(=O)[nH]c1=O was read as rTrxR1 inhibitor 14µM*, Eya2 phos inh 9%, USP2a block 1%, TrxR1 substrate 5%[57.1 µM], GALK inhibitor -2% and RGS4 inh -15%.
`N#CC(C#N)=NNc1ccc(-n2ccc(C(F)(F)F)n2)cc1` gave rTrxR1 inhibitor 20µM*, Eya2 phos inh 12%, USP2a block 1%, TrxR1 substrate -6% and RGS4 inh inconclusive.
Screening Cc1cc(/C=C/c2ccnc3ccccc23)ccc1N(CCCl)CCCl returned rTrxR1 inhibitor -33% and TrxR1 substrate 1%.
For c1ccc(CCN2CCCCC2)cc1 the results were rTrxR1 inhibitor 12% and TrxR1 substrate 9%.
Cc1cccc(OCCn2cccc2/C=C2/C(=O)NC(=O)N(Cc3ccco3)C2=O)c1 was read as rTrxR1 inhibitor 35µM*, Eya2 phos inh 0%, USP2a block -3%, TrxR1 substrate -4%, GALK inhibitor 1% and RGS4 inh inconclusive.
Screening COc1ccc(C=C2C(=O)NC(=S)NC2=O)cc1OC returned rTrxR1 inhibitor 7.1µM*, TrxR1 substrate -4% and RGS4 inh inconclusive.
CC1CC[C@@]2(OC1)O[C@@H]1[C@@H](O)[C@H]3C4CC[C@H]5C[C@@H](O[C@@H]6O[C@H](CO)[C@H](O[C@@H]7O[C@H](CO)[C@@H](O)[C@H](O[C@@H]8OC[C@@H](O)[C@H](O)[C@H]8O)[C@H]7O[C@@H]7O[C@H](CO)[C@@H](O)[C@H](O[C@@H]8O[C@H](CO)[C@@H](O)[C@H](O)[C@H]8O)[C@H]7O)[C@H](O)[C@H]6O)[C@H](O)C[C@]5(C)C4CC[C@]3(C)[C@H]1[C@@H]2C (stereo partly specified) was read as RGS4 inh inactive.
For CCCN(CCC)[C@@H]1CCc2c(F)ccc(O)c2C1 the results were rTrxR1 inhibitor 8%.
Screening O=C1NC(=S)NC(=O)C1Cc1ccccc1 returned rTrxR1 inhibitor 12%[11.4 µM], TrxR1 substrate 10%[57.1 µM] and RGS4 inh inconclusive.
Cc1ccc(-c2n[nH]c(=S)n2-c2ccccc2)cc1 was read as rTrxR1 inhibitor inconclusive, Eya2 phos inh -8%, USP2a block -1%, TrxR1 substrate -6%[57.1 µM], GALK inhibitor -2% and RGS4 inh -7%[11.4 µM].
`C[C@@H]1O[C@H](O[C@@H]2C[C@@H](O)[C@]3(CO)[C@H]4[C@H](O)C[C@]5(C)[C@@H](C6=CC(=O)OC6)CC[C@@]5(O)[C@@H]4CC[C@]3(O)C2)[C@@H](O)[C@H](O)[C@H]1O` gave RGS4 inh 27%[56.9 µM].
Screening Cc1ccc(NC(=O)COC(=O)/C=C/c2ccco2)cc1S(=O)(=O)N(C)C returned rTrxR1 inhibitor 40µM*, Eya2 phos inh -5%, USP2a block 0%, TrxR1 substrate -3%, GALK inhibitor -1% and RGS4 inh -19%.
For CN(N=O)c1ccc(O)c(O)c1 the results were rTrxR1 inhibitor 0.95µM*, Eya2 phos inh 7%, TrxR1 substrate -6%[57.1 µM] and RGS4 inh 6µM*.
For CCN(CC)c1ccc(CC2C(=O)N(C)C(=O)N(C)C2=O)cc1 the results were rTrxR1 inhibitor 32µM*, Eya2 phos inh -6%, USP2a block 4%, TrxR1 substrate -5%, GALK inhibitor -1% and RGS4 inh inconclusive.
`O=C1CCN(C(=O)Cc2ccccc2[N+](=O)[O-])CC1` gave rTrxR1 inhibitor 11%, Eya2 phos inh 15%, USP2a block 2%, TrxR1 substrate 3%, GALK inhibitor -1% and RGS4 inh -6%.

Assay outcomes deposited in PubChem BioAssay by National Center for Advancing Translational Sciences (NCATS).
